# Measured values reported in PubChem BioAssay (NCATS).
# Results filed as inconclusive are left out. Values without a mark were called inactive. Calls follow the shape of the dose curve; as a rule, active = well fitted inhibition curve with a large enough effect; inconclusive = small, poorly fitted or top-dose-only effect; inactive = no such curve, though single readings can be large or run the other way.
# System: Zika virus NS2B-NS3 protease (linked construct)
# Experiment: Primary screen NINDS Rhodamine qHTS for Zika virus inhibitors (AID 1347160); also: nearly all actives have a fitted effect of over 55% in size
# Settings: purified NS2B-NS3 protease, Rhodamine110 substrate fluorescence; series mostly up to 57.1 µM; activity change, negative = inhibition: at the top concentration
# Summary of the method: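 Rhodamine110-peptide cleavage (1.5 µM substrate) by 25 nM linked NS2B-NS3 enzyme at pH 8.0 (Tris, Tween 20), after 15 min RT preincubation with compounds; 15-min fluorescence change normalized to controls and Hill-fitted.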
# % is scaled to controls: 0 for no effect and ±100 for the full control effect.
row,Structure (SMILES),"activity change, negative = inhibition"
1,CC[C@@H](C)Nc1cc(C(=O)NC2CC3CCC(C2)N3c2ccc(C(=O)C3CC3)cn2)c(C)cc1C(N)=O (some centres not stated),24.4%
2,C/C=C(/C)C(=O)OC1C=C2C3C(C)C(C)C(OC(=O)C(C)C(C)O)CC3(C)CCC2(C)C2(C)CC(OC(C)=O)C3C(C)(C)C(O)C(=O)CC3(C)C12 (configuration not stated),-9.77% [at 15.1 µM]
3,Cc1nc2cc(C(=O)NCc3ccccn3)nn2c(C)c1Cc1cccc(Cl)c1,-6.25%
4,COc1cc2c(cc1OC(C)C)[C@H](c1ccc(Cl)cc1)N(c1ccc(N(C)CC3CCC(N4CCN(C)C(=O)C4)CC3)cc1)C(=O)C2 (some centres not stated),16.4%
5,COc1cc(C2OC(c3ccc(OC)c(OC)c3)C(C)C2C)ccc1O (configuration not stated),-4.73% [at 33.1 µM]
6,C=C1/C(=C/C=C2\CCC[C@@]3(C)C2CCC3[C@H](C)/C=C/[C@@H](O)C2CC2)C[C@@H](O)C[C@@H]1O (some centres not stated),24.6%
7,CN(C)C(=O)COC(=O)c1cc(-c2ccc(C3CCNCC3)cc2)c2ccc(-c3ccc(C(F)(F)F)cc3)cc2c1,635%
8,C/C(=C\Cc1c(O)c(Cl)c(C)c(C=O)c1O)CC/C=C(\C)[C@H]1CC(=O)C(C)(C)O1,-18.2% [at 33.1 µM]
9,CN(C)CCOC(C)(c1ccccc1)c1ccc(Cl)cc1 (configuration not stated),183%
10,C/C=C(\C)[C@@H]1C(C)=C[C@@H]2[C@H]([C@@H]1/C=C/C=C/C(=O)O)[C@@H](C)CC[C@@H]2O,-25.7% [at 33.1 µM]
11,COc1ccc(C(=O)O[C@H]2C=COC=C3C=C4C(=O)N(C)C(=S)C(=O)N4[C@@H]32)cc1Oc1cc(C=O)ccc1O,-14.5% [at 33.1 µM]
12,COc1c(C(O)CC(C)C)ccc2c1C(=O)OCc1cc(C)cc(O)c1O2 (configuration not stated),-25% [at 33.1 µM]
